# Measured values: PubChem BioAssay (EPA / NIEHS)
# Results filed as inconclusive are left out. The source made the active and inactive calls. How the source made its calls, unless noted: active means hit-call score of the fitted dose curve at least 0.9, where 1 is the maximum; inconclusive means response in the unintended direction; inactive means score below 0.9.
# Key:
# [1] = molecular target: T1, Thyroid hormone receptor alpha (Rattus norvegicus) + Thyroid hormone receptor beta (Rattus norvegicus) (UniProt P18113+P63059); test: TOX21_TR_LUC_GH3_Agonist_Followup: Tox21 GH3 Thyroid Hormone Receptor Agonism Luciferase Follow-Up Assay (AID 2283939)
# T1 sequence (P63059 whole entry, looked up): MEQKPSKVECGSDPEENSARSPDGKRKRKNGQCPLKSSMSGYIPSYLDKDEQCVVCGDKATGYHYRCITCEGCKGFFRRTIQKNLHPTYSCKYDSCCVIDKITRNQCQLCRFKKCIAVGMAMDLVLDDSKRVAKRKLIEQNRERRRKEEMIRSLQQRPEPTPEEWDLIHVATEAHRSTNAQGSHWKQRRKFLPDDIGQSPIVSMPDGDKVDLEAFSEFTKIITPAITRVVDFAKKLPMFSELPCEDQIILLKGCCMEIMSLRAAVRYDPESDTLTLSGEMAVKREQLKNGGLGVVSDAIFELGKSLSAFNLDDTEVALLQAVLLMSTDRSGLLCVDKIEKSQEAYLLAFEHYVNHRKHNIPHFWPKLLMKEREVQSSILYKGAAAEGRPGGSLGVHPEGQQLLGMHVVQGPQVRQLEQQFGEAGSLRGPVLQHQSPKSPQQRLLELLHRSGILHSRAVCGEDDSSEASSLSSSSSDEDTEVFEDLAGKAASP
# T1 sequence (P18113 whole entry, looked up): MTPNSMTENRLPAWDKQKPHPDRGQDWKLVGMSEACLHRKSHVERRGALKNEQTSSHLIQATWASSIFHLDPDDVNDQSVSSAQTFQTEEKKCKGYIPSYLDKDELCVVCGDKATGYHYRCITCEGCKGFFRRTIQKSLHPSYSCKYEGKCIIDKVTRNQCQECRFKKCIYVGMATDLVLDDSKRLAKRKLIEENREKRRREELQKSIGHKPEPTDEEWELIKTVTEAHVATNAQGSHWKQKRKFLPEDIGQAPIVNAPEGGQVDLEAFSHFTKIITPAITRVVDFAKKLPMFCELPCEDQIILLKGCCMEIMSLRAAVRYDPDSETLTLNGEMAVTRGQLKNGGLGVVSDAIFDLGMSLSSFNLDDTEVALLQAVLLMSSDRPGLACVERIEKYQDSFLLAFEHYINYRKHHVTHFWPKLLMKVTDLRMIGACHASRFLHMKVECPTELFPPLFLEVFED
# In short: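 Agonist-mode confirmatory run: 15 concentrations (5 nM to 92 uM final) on GH3 rat pituitary cells, 24 h at 37C/5% CO2, T3 as positive control. Luminescence read with ONE-Glo after 30 min.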
# [2] = molecular target: THRA (gene 7067) (UniProt P10827); test: TOX21_TRA_COA_Agonist_Followup_ratio: Tox21 Thyroid Hormone Receptor alpha Agonism through Coactivator Recruitment Follow-Up Assay, Ratio (AID 2283948; active means hit-call score of the fitted dose curve at least 0.9, where 1 is the maximum; inactive means score below 0.9)
# THRA (gene 7067), sequence (P10827 whole entry, looked up, the tested form may be a part): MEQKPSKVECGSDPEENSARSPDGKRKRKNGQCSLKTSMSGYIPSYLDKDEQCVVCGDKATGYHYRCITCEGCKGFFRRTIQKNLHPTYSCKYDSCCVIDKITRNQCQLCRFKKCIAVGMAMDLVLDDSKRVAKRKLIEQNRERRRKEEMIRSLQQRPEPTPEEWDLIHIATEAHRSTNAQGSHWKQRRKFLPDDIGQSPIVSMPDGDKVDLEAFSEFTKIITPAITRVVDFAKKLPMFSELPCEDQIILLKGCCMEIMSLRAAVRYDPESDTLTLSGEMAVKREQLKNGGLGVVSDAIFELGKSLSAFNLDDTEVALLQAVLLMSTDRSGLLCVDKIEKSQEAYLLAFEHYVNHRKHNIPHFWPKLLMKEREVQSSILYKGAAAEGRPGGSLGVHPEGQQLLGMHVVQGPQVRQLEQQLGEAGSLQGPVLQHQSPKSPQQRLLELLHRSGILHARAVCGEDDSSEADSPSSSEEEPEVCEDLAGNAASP
# In short: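 Read-out is the 520/495 nm emission ratio (ex 340 nm), scaled between DMSO-only wells as 0% and T3 wells as 100%. It reflects fluorescein-SRC-2 peptide recruitment to GST-TRα LBD detected via terbium anti-GST antibody.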
# [3] = molecular target: THRB (gene 7068) (UniProt P10828); test: TOX21_TRB_BLA_Agonist_Followup_ratio: Tox21 Thyroid Hormone Receptor beta Agonism Beta-lactamase (BLA) Follow-Up Assay, Ratio (AID 2283954)
# THRB (gene 7068), sequence (P10828 whole entry, looked up, the tested form may be a part): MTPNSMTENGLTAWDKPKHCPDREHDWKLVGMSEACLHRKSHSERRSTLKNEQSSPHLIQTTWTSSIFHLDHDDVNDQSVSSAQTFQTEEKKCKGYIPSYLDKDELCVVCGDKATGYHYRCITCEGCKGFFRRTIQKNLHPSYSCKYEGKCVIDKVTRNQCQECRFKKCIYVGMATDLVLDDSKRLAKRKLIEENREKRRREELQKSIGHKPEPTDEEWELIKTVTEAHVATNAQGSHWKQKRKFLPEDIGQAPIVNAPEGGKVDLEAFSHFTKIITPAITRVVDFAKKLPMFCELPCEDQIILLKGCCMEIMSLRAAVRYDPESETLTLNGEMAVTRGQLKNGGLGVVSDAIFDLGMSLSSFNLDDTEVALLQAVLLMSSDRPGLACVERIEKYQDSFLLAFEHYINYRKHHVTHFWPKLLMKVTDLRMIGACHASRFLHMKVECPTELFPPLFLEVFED
# In short: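 Agonist mode: compounds (11-point, triplicate) incubated 18 h with HEK293T cells carrying GAL4-DBD/human TRβ-LBD and UAS-β-lactamase. Blue/green (460/530 nm) FRET ratio read after 2 h CCF4-AM loading; CellTiter-Glo viability run in the same plates.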
# [4] = molecular target: THRB (gene 7068) (UniProt P10828); test: TOX21_TRB_COA_Agonist_Followup_ratio: Tox21 Thyroid Hormone Receptor beta Agonism through Coactivator Recruitment Follow-Up Assay, Ratio (AID 2283963; active means hit-call score of the fitted dose curve at least 0.9, where 1 is the maximum; inactive means score below 0.9)
# In short: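 Cell-free TR-FRET coactivator recruitment: GST-tagged TRβ LBD (5.0 nM) with 0.10% BSA incubated with compound, then fluorescein-SRC-2 peptide (200 nM) and Tb-anti-GST antibody (2 nM) added. 520:495 nm ratio normalized to DMSO (0%) and T3 (100%).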
# [5] = molecular target: Retinoic acid receptor RXR-alpha (Homo sapiens) (UniProt P19793); test: TOX21_TR_RXR_BLA_Agonist_Followup_ratio: Tox21 Thyroid Hormone Receptor beta Retinoid X Receptor alpha (RXRa) Agonism Beta-lactamase (BLA) Follow-Up Assay, Ratio (AID 2283968)
# Retinoic acid receptor RXR-alpha (Homo sapiens), sequence (P19793 whole entry, looked up): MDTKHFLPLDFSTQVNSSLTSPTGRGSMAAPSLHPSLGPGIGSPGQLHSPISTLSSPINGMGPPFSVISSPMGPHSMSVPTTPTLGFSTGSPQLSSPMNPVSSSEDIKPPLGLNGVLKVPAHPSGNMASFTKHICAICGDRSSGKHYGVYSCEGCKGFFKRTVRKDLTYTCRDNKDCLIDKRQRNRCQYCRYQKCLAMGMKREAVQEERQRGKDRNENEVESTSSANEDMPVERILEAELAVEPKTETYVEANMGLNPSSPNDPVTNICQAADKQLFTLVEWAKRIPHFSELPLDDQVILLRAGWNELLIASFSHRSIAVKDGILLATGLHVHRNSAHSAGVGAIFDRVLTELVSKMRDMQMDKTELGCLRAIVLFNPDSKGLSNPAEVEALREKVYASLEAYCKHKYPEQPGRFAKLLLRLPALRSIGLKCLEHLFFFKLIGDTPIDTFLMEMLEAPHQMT
# In short: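 Agonism is scored as an increase in the 460:530 nm beta-lactamase substrate ratio over DMSO in RXRa-UAS-bla HEK293T cells exposed for 16 h to 11 compound concentrations.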
# [6] = TOX21_TR_RXR_BLA_Agonist_Followup_viability: Viability Assessment in the Tox21 Thyroid Hormone Receptor beta Retinoid X Receptor alpha (RXRa) Agonism Beta-lactamase (BLA) Follow-Up Assay (AID 2283970)
# In short: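 Luminescent ATP read (CellTiter-Glo) after 16h exposure of RXRa-UAS-bla HEK293T cells at 37C/5% CO2. Activity normalized to DMSO; signal loss scored as reduced viability.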
# [7] = molecular target: T1, Thyroid hormone receptor alpha (Rattus norvegicus) + Thyroid hormone receptor beta (Rattus norvegicus); test: TOX21_TR_LUC_GH3_Antagonist_Followup: Tox21 GH3 Thyroid Hormone Receptor Antagonism Luciferase Follow-Up Assay (AID 2283942)
# In short: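 Luminescence read-out (ONE-Glo, 30 min at room temperature) in GH3 reporter cells challenged with 1.0 nM T3 final. Compounds ran at 92 uM to 5nM over 15 concentrations for 24 h; DMSO served as negative control and baseline.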
# [8] = molecular target: THRA (gene 7067) (UniProt P10827); test: TOX21_TRA_COA_Antagonist_Followup_ratio: Tox21 Thyroid Hormone Receptor alpha Antagonism through Coactivator Recruitment Follow-Up Assay, Ratio (AID 2283953)
# In short: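 We measured antagonism of T3-type coactivator recruitment using a TR-FRET ratio (emission 520 and 495 nm) between a Tb-labelled anti-GST antibody on TRα LBD (2.5 nM) and SRC-2 peptide (200 nM). Activity was scaled between DMSO and T3 wells.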
# [9] = molecular target: Retinoic acid receptor RXR-alpha (Homo sapiens) (UniProt P19793); test: TOX21_TR_RXR_BLA_Antagonist_Followup_ratio: Tox21 Thyroid Hormone Receptor beta Retinoid X Receptor alpha (RXRa) Antagonism Beta-lactamase (BLA) Follow-Up Assay, Ratio (AID 2283972)
# In short: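 RXRa-UAS-bla HEK293T cells in phenol red-free DMEM with 2% charcoal-stripped FBS; compounds at 11 concentrations in triplicate, 16 h at 37C. LiveBLAzer FRET-B/CCF4-AM substrate 2 h at room temperature; read as 460:530 nm ratio versus DMSO.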
# [10] = TOX21_TR_RXR_BLA_Antagonist_Followup_viability: Viability Assessment in the Tox21 Thyroid Hormone Receptor beta Retinoid X Receptor alpha (RXRa) Antagonism Beta-lactamase (BLA) Follow-Up Assay (AID 2283979)
# In short: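 RXRa-bla HEK293T cells (2,500/well, phenol red-free DMEM, 2% charcoal-stripped FBS) were attached 5 h, then exposed to compounds at 11 concentrations in triplicate for 16 h at 37C. Viability measured by CellTiter-Glo ATP luminescence, bidirectional fitting versus DMSO.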
# [11] = TOX21_TRB_BLA_Agonist_Followup_viability: Viability Assessment in the Tox21 Thyroid Hormone Receptor beta Agonism Beta-lactamase (BLA) Follow-Up Assay (AID 2283956)
# In short: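 Viability was read as CellTiter-Glo luminescence in the same wells as the TRb-bla agonist read-out. HEK293T GAL4-TRb LBD cells were treated for 18 h (37C, 5% CO2) at 11 concentrations in triplicate. Fits were bidirectional versus DMSO baseline.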
# [12] = molecular target: Nucleoli Translocation, AR (gene 367) (UniProt P10275); test: UPITT_HCI_U2OS_AR_TIF2_Nucleoli_Antagonist: University of Pittsburgh U2OS Androgen Receptor-Transcriptional Intermediary Factor 2 (AR-TIF2) Antagonism High Content Imaging Assay for Nucleoli Translocation (AID 2283997)
# Nucleoli Translocation, AR (gene 367), sequence (P10275 whole entry, looked up, the tested form may be a part): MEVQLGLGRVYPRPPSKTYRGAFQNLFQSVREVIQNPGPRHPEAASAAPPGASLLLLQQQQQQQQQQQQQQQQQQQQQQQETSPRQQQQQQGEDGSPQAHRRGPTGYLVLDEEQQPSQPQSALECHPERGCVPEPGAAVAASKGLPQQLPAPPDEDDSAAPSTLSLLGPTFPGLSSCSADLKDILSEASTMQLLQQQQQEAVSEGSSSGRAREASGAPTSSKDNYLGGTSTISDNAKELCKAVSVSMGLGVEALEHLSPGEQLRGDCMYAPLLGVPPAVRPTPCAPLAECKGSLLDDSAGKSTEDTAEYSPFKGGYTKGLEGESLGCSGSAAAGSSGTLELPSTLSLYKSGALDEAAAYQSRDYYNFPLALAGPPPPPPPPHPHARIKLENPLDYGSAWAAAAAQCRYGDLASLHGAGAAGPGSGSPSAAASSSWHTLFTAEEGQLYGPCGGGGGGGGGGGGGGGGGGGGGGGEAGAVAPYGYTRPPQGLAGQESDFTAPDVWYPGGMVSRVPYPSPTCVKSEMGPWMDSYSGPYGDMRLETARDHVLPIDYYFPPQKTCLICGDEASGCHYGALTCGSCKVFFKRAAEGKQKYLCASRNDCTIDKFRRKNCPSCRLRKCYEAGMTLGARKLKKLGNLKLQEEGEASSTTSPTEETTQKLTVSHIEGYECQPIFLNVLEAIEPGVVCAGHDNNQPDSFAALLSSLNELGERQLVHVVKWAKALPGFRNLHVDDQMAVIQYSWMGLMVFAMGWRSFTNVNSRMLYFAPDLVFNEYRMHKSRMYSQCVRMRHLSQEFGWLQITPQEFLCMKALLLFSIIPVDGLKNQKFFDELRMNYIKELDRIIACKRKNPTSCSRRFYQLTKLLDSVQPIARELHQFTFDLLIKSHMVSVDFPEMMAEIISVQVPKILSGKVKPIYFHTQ
# In short: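 Compounds are added at 20 uM final concentration in 0.2% DMSO to U2OS cells carrying AR-RFP and TIF2-GFP fusions. Nucleolar AR-RFP fluorescence is then quantified by automated imaging. Antagonism is fitted positively against DHT baseline.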
# [13] = molecular target: Nucleoli Translocation, AR (gene 367) (UniProt P10275); test: UPITT_HCI_U2OS_AR_TIF2_Nucleoli_Agonist: University of Pittsburgh U2OS Androgen Receptor-Transcriptional Intermediary Factor 2 (AR-TIF2) Agonism High Content Imaging Assay for Nucleoli Translocation (AID 2283998)
# In short: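 Cells express human AR fused to red fluorescent protein and TIF2 fused to GFP. Red fluorescence in the nucleolar region was quantified by high-content imaging and fitted as gain-of-signal against a DMSO baseline. Compounds were tested at 0.195 to 50 uM final (0.5% DMSO).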
# [14] = molecular target: Ratio of Nucleoli Translocation and Cytoplasm, AR (gene 367) (UniProt P10275); test: UPITT_HCI_U2OS_AR_TIF2_Nucleoli_Cytoplasm_Ratio_Antagonist: University of Pittsburgh U2OS Androgen Receptor-Transcriptional Intermediary Factor 2 (AR-TIF2) Antagonism High Content Imaging Assay for Ratio of Nucleoli Translocation and Cytoplasm (AID 2283999);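 further: antagonists lower the DHT-driven ratio of nucleolar to cytoplasmic red signal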
# Ratio of Nucleoli Translocation and Cytoplasm, AR (gene 367), sequence (P10275 whole entry, looked up): as the sequence (P10275 whole entry, looked up, the tested form may be a part) above
# In short: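 This antagonist-mode endpoint tracks AR-RFP localisation, the nucleolus-to-cytoplasm intensity ratio, in TIF2-GFP-coexpressing U2OS cells. DMSO stays at or below 0.5%; testing spans 20 uM single-dose and 0.195–50 uM series, with DHT setting the activity baseline.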
# [15] = molecular target: Ratio of Nucleoli Translocation and Cytoplasm, AR (gene 367) (UniProt P10275); test: UPITT_HCI_U2OS_AR_TIF2_Nucleoli_Cytoplasm_Ratio_Agonist: University of Pittsburgh U2OS Androgen Receptor-Transcriptional Intermediary Factor 2 (AR-TIF2) Agonism High Content Imaging Assay for Ratio of Nucleoli Translocation and Cytoplasm (AID 2284000);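 further: hits raise the red nucleolar to cytoplasm ratio above vehicle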
# In short: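 Human osteosarcoma U2OS line, AR-RFP plus TIF2-GFP; compounds 0.195–50 uM final, 0.5% DMSO. Readout: nucleolar/cytoplasmic RFP ratio by HCI, positive direction vs DMSO baseline.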
# [16] = CCTE_Harrill_HTTr_CellCount_MCF7: CCTE's Cell Proliferation Assessment for the High-Throughput Transcriptomics (HTTr) Platform, Harrill Lab (AID 2284012);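 further: count of Hoechst-stained nuclei per well by high-content imaging in MCF-7 cells; cells exposed to compound for six hours; intended direction is loss of nuclei count meaning fewer cells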
# In short: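 For this full-screen endpoint, MCF-7 cultures received eight compound dilutions for six hours. Well nuclei counts from Hoechst imaging were analyzed relative to DMSO.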
# [17] = CCTE_Deisenroth_AIME_96WELL_CTox_Active: Cytotoxicity Assessment (CTOX) in CCTE's 96-well Estrogen Receptor Transactivation Assay with AIME metabolic competence (metabolism positive), Deisenroth Lab (AID 2284028)
# In short: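 Cytotoxicity in VM7Luc4E2 breast cells after 24 h exposure to medium from a 2 h metabolic pre-incubation with induced rat hepatic S9 in alginate microspheres; fluorescent live-cell protease readout, 10-point series 0.002–200 uM, n=4.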
# [18] = CCTE_Deisenroth_AIME_96WELL_CTox_Inactive: Cytotoxicity Assessment (CTOX) in CCTE's 96-well Estrogen Receptor Transactivation Assay without AIME metabolic competence (metabolism negative), Deisenroth Lab (AID 2284029)
# In short: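 Cytotoxicity in VM7Luc4E2 breast cells was scored as loss of fluorescent signal from a live-cell protease substrate 24 h after exposure, using bidirectional curve fitting. Test media came from a 2 h metabolism-negative pre-incubation (alginate-water, no hepatic S9) of compounds at 0.002-200 uM, with at least four replicates.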
# [19] = CCTE_Shafer_MEA_dev_burst_duration_mean: CCTE's Neural Network Formation Assay for Mean Burst Duration, Shafer Lab (AID 2284045; active means hit-call score of the fitted dose curve at least 0.9, where 1 is the maximum; inactive means score below 0.9)
# In short: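 Rat cortical cultures, 1.5 x 10^5 cells/well with laminin drop; continuous dosing days 0–12, media plus treatment refreshed DIV 5, 9. AxIS adaptive spike detection; mean single-electrode burst duration, AUC over four recordings, negative direction vs DMSO.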
# [20] = CCTE_Shafer_MEA_acute_AB: CCTE's Alamar Blue Assay for Cytotoxicity in the Neural Acute Assay, Shafer Lab (AID 2284069);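 further: active compounds lower the viability signal compared with DMSO wells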
# In short: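 Primary rat cortical neurons on MEA plates, exposed acutely after baseline recording on day 13 or 15 post-plating. Viability by CellTiter Blue resazurin reduction (1:6 reagent dilution), fluorescence 544/590 nm; loss of signal versus DMSO.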
# [21] = CCTE_Mundy_HCI_hN2_NOG_NeuronCount: CCTE's Neurite Outgrowth Assay in human hN2 cells for Neuron Count, Mundy Lab (AID 2284221)
# In short: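 Read-out is the number of betaIII-tubulin-positive neurons imaged by automated high-content analysis, with DMSO as negative control.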
compound,measurement,setting,value
O=C(O)CCCCCCNC1c2ccccc2CCc2ccccc21,outcome,[1],inactive
same,AC50,[2],23.8 µM (active)
same,outcome,[3],inactive
same,AC50,[4],13.2 µM (active)
same,outcome,[5],inactive
same,outcome,[6],inactive
CC[n+]1ccccc1,outcome,[7],inactive
same,outcome,[8],inactive
same,outcome,[9],inactive
same,outcome,[10],inactive
CCn1cc[n+](C)c1,outcome,[2],inactive
same,outcome,[3],inactive
same,outcome,[4],inactive
same,outcome,[5],inactive
OCCCCC(O)CO (stereo not drawn),outcome,[11],inactive
C[Si](C)O[Si](C)(C)O[Si](C)(C)O[Si](C)C,outcome,[11],inactive
ClC1=C(Cl)[C@]2(Cl)[C@H]3[C@H]([C@H](Cl)C(Cl)[C@@H]3Cl)[C@@]1(Cl)C2(Cl)Cl (stereo partly drawn),outcome,[12],inactive
same,outcome,[13],inactive
same,outcome,[14],inactive
same,outcome,[15],inactive
COP(=S)(OC)SCC(=O)N(C)C=O,outcome,[12],inactive
same,outcome,[13],inactive
same,outcome,[14],inactive
same,outcome,[15],inactive
same,outcome,[16],inactive
CCCCc1c(C)nc(NCC)nc1OS(=O)(=O)N(C)C,outcome,[16],inactive
CCC(C)(C)c1cc(-n2nc3ccccc3n2)c(O)c(C(C)(C)CC)c1,outcome,[17],inactive
same,outcome,[18],inactive
NCCc1cc(O)c(O)cc1O,outcome,[19],inactive
C[n+]1ccc(-c2ccccc2)cc1,outcome,[19],inactive
CP(=O)(O)CCC(N)C(=O)O (stereo not drawn),outcome,[20],inactive
C[n+]1ccc(-c2cc[n+](C)cc2)cc1,AC50,[21],50 µM (active)
CC(=O)[O-].CC(=O)[O-].O.O.O.[Pb+2],AC50,[21],12 µM (active)
